Assay results taken from PubChem BioAssay AID720597 (Broad Institute, 2013).
Potency and affinity values are given separately. The source made the active and inactive calls.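 How the source made its calls: active means fitted half-maximal dose no more than twice the top valid tested dose, for compounds that lower signal; inconclusive means fit invalid, or curve flat with activity between -70 and -30; inactive means potency past limit, curve flat within ±30, or signal increasing.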

molecular target: NAD-dependent protein deacylase sirtuin-5, mitochondrial (Homo sapiens) (UniProt Q9NXA8); assay: blockers of sirtuin-5 peptide desuccinylation – biochemical, fluorescence imaging, cherry-pick, set 6, dose response (AID 720597); settings: Purified SirT5, succinyl-peptide-AMC/trypsin fluorescence; series mostly up to 15 µM;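 further: lower AMC signal can also come from blocking the trypsin step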
Sequence (Q9NXA8 whole entry, looked up): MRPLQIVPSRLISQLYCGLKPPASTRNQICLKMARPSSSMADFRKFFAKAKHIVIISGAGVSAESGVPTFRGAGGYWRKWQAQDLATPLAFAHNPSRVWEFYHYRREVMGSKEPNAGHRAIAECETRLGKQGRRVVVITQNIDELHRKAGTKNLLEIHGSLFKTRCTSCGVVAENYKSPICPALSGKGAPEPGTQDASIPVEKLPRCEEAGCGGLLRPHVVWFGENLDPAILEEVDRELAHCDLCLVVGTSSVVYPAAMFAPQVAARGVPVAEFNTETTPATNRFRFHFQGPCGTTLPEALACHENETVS

outcome, inactive:
COc1cccc(NC(=O)N(C)C[C@H]2Oc3ncc(C4=CCCCC4)cc3C(=O)N([C@H](C)CO)C[C@@H]2C)c1
COc1ccc([Si](C)(C)[C@@H]2[C@@H](CCO)O[C@]3(C(=O)N(Cc4cccc(NC(C)=O)c4)c4ccccc43)[C@H]2C)cc1
O=C(CN1CCOCC1)NCC[C@H]1CC[C@@H](NS(=O)(=O)c2ccc(Cl)cc2)[C@@H](CO)O1
COc1ccc(S(=O)(=O)N(C)C[C@H]2Oc3ccc(NC(=O)NC4CCCCC4)cc3C(=O)N([C@H](C)CO)C[C@@H]2C)cc1
COc1ccc(S(=O)(=O)Nc2ccc3c(c2)C(=O)N([C@H](C)CO)C[C@@H](C)[C@H](CN(C)Cc2ccc(C(F)(F)F)cc2)OCCCC[C@H](C)O3)cc1
Cc1ccc(S(=O)(=O)N(C)C[C@@H]2OCCCC[C@H](C)Oc3ccc(NS(=O)(=O)c4ccc(Cl)cc4)cc3C(=O)N([C@@H](C)CO)C[C@H]2C)cc1
O=C(CCN1CCCCC1)N[C@@H]1CC[C@@H](CC(=O)N2CCC(Cc3ccccc3)CC2)O[C@H]1CO
Cc1ccc(S(=O)(=O)N(C)C[C@@H]2OCCCC[C@H](C)Oc3ccc(NS(=O)(=O)c4ccc(F)cc4)cc3C(=O)N([C@H](C)CO)C[C@@H]2C)cc1
Cc1ccc(CN(C)C[C@@H]2OCc3cnnn3CCCC(=O)N([C@H](C)CO)C[C@@H]2C)cc1
CCCC(=O)Nc1ccc2c(c1)OC[C@@H](C)N(Cc1ccccc1)C[C@@H](C)[C@@H](OC)CN(C)C2=O
COc1ccc(CN(C)C[C@H]2Oc3c(NS(=O)(=O)c4ccccc4)cccc3C(=O)N([C@@H](C)CO)C[C@H]2C)cc1
COc1ccccc1NC(=O)Nc1ccc2c(c1)C(=O)N(C)C[C@H](OC)[C@H](C)CN[C@@H](C)CO2
CO[C@H]1CN(C)C(=O)c2cc(NS(=O)(=O)c3ccc(Oc4ccccc4)cc3)ccc2OC[C@H](C)NC[C@H]1C
COc1ccc(S(=O)(=O)Nc2ccc3c(c2)C(=O)N([C@@H](C)CO)C[C@@H](C)[C@@H](CN(C)S(=O)(=O)c2ccccc2)OCCCC[C@@H](C)O3)cc1
C[C@H]1CN([C@@H](C)CO)S(=O)(=O)c2ccc(C3=CCCCC3)cc2O[C@H]1CN(C)S(=O)(=O)c1ccc(F)cc1
C[C@H]1CCCCO[C@H](CN(C)S(=O)(=O)c2ccc(Cl)cc2)[C@@H](C)CN([C@@H](C)CO)C(=O)c2cc(NS(=O)(=O)c3ccc(F)cc3)ccc2O1
COc1ccc(NC(=O)Nc2ccc3c(c2)C(=O)N([C@H](C)CO)C[C@H](C)[C@@H](CN(C)S(=O)(=O)c2cccs2)OCCCC[C@@H](C)O3)cc1
COc1ccc(C#Cc2ccc([C@H]3[C@@H](CO)N4C(=O)CN(C(C)=O)C[C@H]34)cc2)cc1
C[C@@H]1CN([C@@H](C)CO)S(=O)(=O)c2ccc(C#CC(C)(C)O)cc2O[C@H]1CN(C)Cc1ccc(F)cc1
Cc1ccc(-c2ccc3c(c2)O[C@@H](CN(C)Cc2ccccc2)[C@@H](C)CN([C@@H](C)CO)S3(=O)=O)cc1
C[C@H]1CN([C@@H](C)CO)C(=O)c2cccc(NC(=O)c3ccncc3)c2O[C@H]1CN(C)S(C)(=O)=O
CCOC(=O)N(C)C[C@H]1OCc2ccccc2-c2ccccc2C(=O)N([C@H](C)CO)C[C@@H]1C
COc1ccc(S(=O)(=O)Nc2ccc3c(c2)C(=O)N([C@@H](C)CO)C[C@H](C)[C@H](CN(C)Cc2ccc(C(F)(F)F)cc2)OCCCC[C@@H](C)O3)cc1
C[C@H](CO)N1C[C@H](C)[C@H](CN(C)C(=O)c2ccccc2F)Oc2ncc(Br)cc2C1=O
C[C@@H]1CN([C@@H](C)CO)C(=O)c2cccc(NC(=O)c3ccncc3)c2O[C@H]1CN(C)Cc1ccccc1
CN(C)C(=O)c1ccc(-c2ccc([C@H]3[C@H](CO)N4CCCCN(CCC(F)(F)F)C[C@@H]34)cc2)cc1
CN(C)C(=O)c1cccc(-c2ccc([C@@H]3[C@@H](CO)N4CCCCN(S(C)(=O)=O)C[C@@H]34)cc2)c1
C[C@@H]1CN([C@H](C)CO)C(=O)c2cc(NS(=O)(=O)c3ccc(F)cc3)ccc2O[C@@H](C)CCCCO[C@@H]1CN(C)S(=O)(=O)c1ccc(Cl)cc1
Cc1ccccc1-c1ccc2c(c1)O[C@@H](CN(C)C(=O)Nc1ccc(F)cc1)[C@@H](C)CN([C@@H](C)CO)S2(=O)=O
COc1ccc(S(=O)(=O)N(C)C[C@H]2OCCCC[C@@H](C)Oc3ccc(NS(=O)(=O)c4ccc(F)cc4)cc3C(=O)N([C@H](C)CO)C[C@H]2C)cc1
C[C@@H]1CN([C@H](C)CO)C(=O)c2cc(NS(=O)(=O)c3ccc(Cl)cc3)ccc2O[C@@H](C)CCCCO[C@@H]1CN(C)Cc1ccc2c(c1)OCO2
Cc1ccc(S(=O)(=O)N(C)C[C@H]2OCCCC[C@H](C)Oc3ccc(NS(=O)(=O)c4ccc(F)cc4)cc3C(=O)N([C@H](C)CO)C[C@@H]2C)cc1
C[C@@H]1CN([C@@H](C)CO)S(=O)(=O)c2ccc(C#Cc3cccc(F)c3)cc2O[C@@H]1CN(C)S(=O)(=O)c1ccccc1F
C[C@@H]1CN([C@@H](C)CO)S(=O)(=O)c2ccc(C#C[C@@H](C)O)cc2O[C@H]1CN(C)Cc1ccc(-c2ccccc2)cc1
O=C(C1CCCC1)N1CC2(C1)[C@H](c1ccccc1)[C@@H](CO)N2Cc1ccc(Cl)cc1
Cc1cccc(S(=O)(=O)N(C)C[C@@H]2OCc3ccccc3-c3c(n(C)c4ccccc34)C(=O)N([C@H](C)CO)C[C@@H]2C)c1
O=C(CCN1CCCCC1)N[C@H]1CC[C@@H](CC(=O)N2CCC(Cc3ccccc3)CC2)O[C@@H]1CO
Cc1ccc(-c2ccc([C@@H]3[C@@H](CO)N4CCCCN(S(=O)(=O)c5cccc(C)c5)C[C@H]34)cc2)cc1
O=C(NC1CCCC1)[C@H]1[C@H](CO)[C@H]2Cn3c(ccc(-c4ccncc4)c3=O)[C@H]2N1CCc1ccccc1
